This is an account of results in PubChem BioAssay.

Activity calls are given as the source filed them. Unless noted, no rule for the calls is given here.

Test [1] deals with Wnt5a (protein binding on small-molecule microarray). Put plainly: small molecules binding Wnt5a protein – biophysical, small-molecule microarray, 635/667 nm fluorescence, primary screen (AID 1142).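 Also: fluorescence read at 667 nm with signal to noise per printed feature.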 Particulars: 635 nm fluorescence, higher = more signal.
Test [2] can be described thus: ATP-based viability of Huh7 replicon cells – cell-based, CellTiter-Glo luminescence, basal, 48 h, cytotoxicity control for HCV replication inhibitor project, primary screen (AID 1143).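 Also: Huh7 hepatoma cells carrying a hepatitis C replication reporter with no stimulus; test concentration not given here.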 Particulars: higher = more signal, called active from +8 up or from −8 down. On the technique in general: In antiviral work, replicon cells carry a viral genome segment that copies itself.

Test [3] is described as follows: Pseudomonas biofilm growth suppression – PAO1 strain, BacTiter-Glo luminescence, LB-PBS, primary screen (AID 1144). Particulars: P. aeruginosa PAO1 biofilm, 12 h, higher = more signal.
A short description of test [4]: basal CRE-LacZ reporter activity in PC12 – cell-based, unstimulated, primary screen (AID 1145). Particulars: no forskolin, luminescence, 4.5 h, higher = more signal, called active from +8 up or from −8 down.
Test [5] is described as follows: forskolin-driven CRE-LacZ activity in PC12 – cell-based, CRE-LacZ reporter, forskolin-stimulated, primary screen (AID 1146).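 Also: PC12 cells with 6xCRE LacZ reporter stimulated by forskolin 10 µM; beta-galactosidase reporter signal reflecting CREB driven transcription.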 Particulars: luminescence, 4.5 h, higher = more signal, called active from +8 up or from −8 down.
Test [6] has as its target Streptavidin (Streptomyces avidinii) (UniProt P22629). Put plainly: compounds binding control protein streptavidin – biophysical, small-molecule microarray, 635/667 nm fluorescence, artefact control for SMM compound annotation, primary screen (AID 1147).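 Also: signal reflects streptavidin binding to arrayed compounds as a control protein.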 Particulars: higher = more signal.
Test [7] can be described thus: probe aInhba binding on compound microarray – biochemical, small-molecule microarray, 635/667 nm fluorescence, primary screen (AID 1148).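 Also: score merges 667nm spot fluorescence with signal-to-noise for antibody binding to printed compounds.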 Particulars: higher = more signal.
Test [8] has as its target Torsin-1A (Homo sapiens) (UniProt O14656). As to the kind of experiment: TOR1A wild-type binding on microarray – cell lysate, small-molecule microarray, lysate, 635/667 nm, primary screen (AID 1149). Particulars: COS7 hTOR1A-WT lysate, 635 nm fluorescence, higher = more signal.
For test [9] the target is unchanged. As to the kind of experiment: torsin A mutant lysate binding on microarrays – cell lysate, small-molecule microarray, COS7 lysate, 635/667 nm fluorescence, primary screen (AID 1150).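 Also: score pools 667 nm emission and signal to noise measuring lysate protein binding.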 Particulars: COS7 hTOR1A mutant lysate, 635 nm fluorescence, higher = more signal.
In test [10] the test system is Sonic hedgehog protein (Shh). As to the kind of experiment: Sonic hedgehog microarray binding compounds – biochemical, small-molecule microarray, 635/667 nm fluorescence, primary screen (AID 1151).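 Also: Shh protein binding to compounds spotted on small-molecule microarray slides; score combines spot fluorescence intensity with signal-to-noise across triplicate slides.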 Particulars: 635 nm fluorescence, higher = more signal.
A short description of test [11]: optical density shifts of acrAB sulA E. coli – strain DRC41, OD650, 48 h, E. coli filamentation inducer project, primary screen (AID 1152).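 Also: E. coli MC1000 strain DRC41 lacking acrAB efflux pump and sulA.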 Particulars: higher = more signal, called active from +8 up or from −8 down.
Test [12] can be described thus: probe aLefty1 binding on compound microarray – biochemical, small-molecule microarray, 635/667 nm fluorescence, primary screen (AID 1153).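 Also: score merges spot fluorescence with signal-to-noise ratio from the scanned slide images.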 Particulars: higher = more signal.
Test [13] in a line: plasmodial surface anion channel blockers, osmotic lysis – cell-based, P. falciparum Indochina, OD700, 1 h, primary screen (AID 1154). Particulars: P. falciparum Indochina infected RBC osmotic lysis, higher = more signal, called active from +8 up or from −8 down.
Test [14] is described as follows: plasmodial surface anion channel blockers, osmotic lysis – cell-based, P. falciparum Indochina, OD700, 2 h, primary screen (AID 1155).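 Also: lysis reports solute entry through the parasite surface anion channel PSAC.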 Particulars: P. falciparum Indochina infected erythrocytes, higher = more signal, called active from +8 up or from −8 down.
Test [15] in a line: changes in parasitized red cell lysis, either direction – P. falciparum Indochina, OD700, 3 h, PSAC antagonist project, primary screen (AID 1156). Particulars: P. falciparum-infected erythrocytes, osmotic lysis, higher = more signal, called active from +8 up or from −8 down.
Test [16] is described as follows: plasmodial surface anion channel blockers, osmotic lysis – cell-based, P. falciparum Indochina, OD700, 18 h, primary screen (AID 1157). Particulars: P. falciparum Indochina infected erythrocytes, osmotic lysis OD700, 18 h; higher = more signal, called active from +8 up or from −8 down.
Test [17] can be described thus: S6 kinase pathway phospho-S6 level changes – cell-based, A549, cytoblot, luminescence, serum-stimulated, primary screen (AID 1158).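 Also: serum-stimulated A549 lung adenocarcinoma cells; signal is phosphorylated S6 detected by cytoblot immunostaining with HRP secondary.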 Particulars: 5 h, higher = more signal.
Test [18] deals with NADPH oxidase 2 (Homo sapiens) (UniProt P04839). Put plainly: compounds shifting NOX2 Amplex Red fluorescence – cell-based, HEK293-NOX2, PMA-stimulated, NOX inhibitor project, primary screen (AID 1159). Also: test concentration not given here. Particulars: 45 min, higher = more signal, called active from +8 up or from −8 down.
Test [19] concerns the target NADPH oxidase 4 (Homo sapiens) (UniProt Q9NPH5). Put plainly: compounds shifting NOX4 Amplex Red fluorescence – cell-based, HEK293-NOX4, tetracycline-induced, NOX inhibitor project, primary screen (AID 1160). Particulars: HEK293-NOX4, Amplex Red H2O2 fluorescence, 45 min; higher = more signal, called active from +8 up or from −8 down.
Test [20] addresses NADPH oxidase 5 (Homo sapiens) (UniProt Q96PH1). As to the kind of experiment: compounds shifting NOX5 Amplex Red fluorescence – cell-based, HEK293-NOX5, NOX inhibitor project, primary screen (AID 1161). Particulars: HEK293-NOX5, ionomycin, 45 min, higher = more signal.

NADPH oxidase 5 (Homo sapiens), sequence (Q96PH1 whole entry, looked up): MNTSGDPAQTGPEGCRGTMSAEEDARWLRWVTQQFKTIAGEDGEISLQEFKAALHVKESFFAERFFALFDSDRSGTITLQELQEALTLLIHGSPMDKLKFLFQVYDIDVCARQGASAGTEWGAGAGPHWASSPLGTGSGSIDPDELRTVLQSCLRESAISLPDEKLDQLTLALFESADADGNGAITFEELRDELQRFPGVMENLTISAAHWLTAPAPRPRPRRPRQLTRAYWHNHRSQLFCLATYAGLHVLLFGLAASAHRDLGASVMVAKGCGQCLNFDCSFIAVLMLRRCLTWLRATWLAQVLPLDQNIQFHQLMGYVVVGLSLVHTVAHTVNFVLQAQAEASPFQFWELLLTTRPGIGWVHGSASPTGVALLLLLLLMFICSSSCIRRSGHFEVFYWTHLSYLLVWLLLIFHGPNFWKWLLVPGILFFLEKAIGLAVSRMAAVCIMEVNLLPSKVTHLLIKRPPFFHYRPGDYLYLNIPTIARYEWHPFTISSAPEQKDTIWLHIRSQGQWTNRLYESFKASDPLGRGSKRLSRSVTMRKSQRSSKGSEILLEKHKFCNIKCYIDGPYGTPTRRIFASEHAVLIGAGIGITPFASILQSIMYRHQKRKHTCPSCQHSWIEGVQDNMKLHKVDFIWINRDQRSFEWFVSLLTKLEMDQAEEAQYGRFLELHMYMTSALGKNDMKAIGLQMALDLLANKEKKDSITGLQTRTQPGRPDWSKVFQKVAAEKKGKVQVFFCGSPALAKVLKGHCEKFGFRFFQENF
Streptavidin (Streptomyces avidinii), sequence (P22629 whole entry, looked up): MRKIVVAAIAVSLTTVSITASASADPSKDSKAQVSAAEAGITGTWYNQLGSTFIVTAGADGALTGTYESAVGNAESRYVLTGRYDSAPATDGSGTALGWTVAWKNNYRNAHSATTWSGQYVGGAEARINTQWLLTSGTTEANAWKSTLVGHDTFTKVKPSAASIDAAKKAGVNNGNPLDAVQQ
NADPH oxidase 4 (Homo sapiens), sequence (Q9NPH5 whole entry, looked up): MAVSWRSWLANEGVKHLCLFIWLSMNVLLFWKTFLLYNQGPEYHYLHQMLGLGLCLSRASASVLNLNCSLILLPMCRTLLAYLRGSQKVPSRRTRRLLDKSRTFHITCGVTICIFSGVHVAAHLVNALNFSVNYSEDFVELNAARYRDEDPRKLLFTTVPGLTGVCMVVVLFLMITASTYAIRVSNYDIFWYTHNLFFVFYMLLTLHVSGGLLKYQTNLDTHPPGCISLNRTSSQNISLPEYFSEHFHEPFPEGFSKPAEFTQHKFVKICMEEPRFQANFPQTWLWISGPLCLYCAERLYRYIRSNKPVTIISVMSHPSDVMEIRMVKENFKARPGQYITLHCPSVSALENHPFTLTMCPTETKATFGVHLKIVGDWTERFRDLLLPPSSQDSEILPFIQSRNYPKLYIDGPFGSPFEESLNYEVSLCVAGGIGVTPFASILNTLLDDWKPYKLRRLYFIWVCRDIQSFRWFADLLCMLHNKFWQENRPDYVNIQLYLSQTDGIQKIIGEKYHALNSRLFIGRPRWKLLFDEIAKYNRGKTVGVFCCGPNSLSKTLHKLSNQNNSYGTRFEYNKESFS
NADPH oxidase 2 (Homo sapiens), sequence (P04839 whole entry, looked up): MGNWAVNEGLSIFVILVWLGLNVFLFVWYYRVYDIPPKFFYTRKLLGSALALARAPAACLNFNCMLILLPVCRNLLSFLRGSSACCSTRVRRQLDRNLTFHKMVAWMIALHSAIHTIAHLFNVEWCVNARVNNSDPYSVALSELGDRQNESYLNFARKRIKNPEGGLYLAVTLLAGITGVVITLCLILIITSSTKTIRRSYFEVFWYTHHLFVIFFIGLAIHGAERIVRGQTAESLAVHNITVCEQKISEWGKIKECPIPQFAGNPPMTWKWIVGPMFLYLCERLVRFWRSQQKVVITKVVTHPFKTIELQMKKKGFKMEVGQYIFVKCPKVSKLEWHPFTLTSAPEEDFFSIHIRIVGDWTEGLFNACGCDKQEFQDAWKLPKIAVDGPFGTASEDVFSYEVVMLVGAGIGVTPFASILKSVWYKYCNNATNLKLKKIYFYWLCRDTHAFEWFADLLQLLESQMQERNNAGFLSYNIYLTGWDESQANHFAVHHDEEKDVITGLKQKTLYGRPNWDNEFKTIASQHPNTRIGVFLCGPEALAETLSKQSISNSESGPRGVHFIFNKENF
Torsin-1A (Homo sapiens), sequence (O14656 whole entry, looked up): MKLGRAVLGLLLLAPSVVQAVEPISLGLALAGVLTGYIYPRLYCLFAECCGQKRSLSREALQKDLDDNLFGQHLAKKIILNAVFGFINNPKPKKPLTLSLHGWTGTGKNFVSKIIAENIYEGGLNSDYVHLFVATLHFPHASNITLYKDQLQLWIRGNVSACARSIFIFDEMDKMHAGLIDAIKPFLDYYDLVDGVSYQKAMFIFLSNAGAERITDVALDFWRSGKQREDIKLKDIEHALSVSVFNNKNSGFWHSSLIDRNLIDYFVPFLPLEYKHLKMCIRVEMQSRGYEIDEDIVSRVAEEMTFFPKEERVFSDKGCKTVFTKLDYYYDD

As for `COc1cccc([C@H]2Oc3ccc(OC)cc3C(=NO[C@H](C)c3cn([C@@H]4COC[C@H]4O)nn3)[C@@H]2O)c1`, the composite z-score in [1] is -0.104; in test [6] it was 1.44; in [7], -0.182; with Torsin-1A (Homo sapiens) [8] it was -0.102; with Torsin-1A (Homo sapiens) [9] it was -0.119; in test [10], -0.223. The same compound yielded a composite z-score in test [12] of -0.235. The z-score in [2] is -2.16 (inactive); in test [3], -0.302 (inactive); in [4], 6.84 (inactive); in [5] it was 0.258 (inactive); in test [11] it was -1.79 (inactive); in test [13], 0.162 (inactive). The z-score in test [14] is -1.17 (inactive); in test [15], 1.91 (inactive); in [16], -1.69 (inactive); in [17], 0.444; in test [18], -0.683 (inactive); in [19], -0.721 (inactive). The z-score in test [20] is -3.94.
As for `C[C@@H]1CCC2C(=O)N(Cc3ccccc3)C[C@@H](O)CN2[C@H]1c1ccc(Br)cc1` (stereo not given in full), the composite z-score in test [1] was -0.412; in test [6] it was 0.398; in [7], -0.0719; with Torsin-1A (Homo sapiens) [8], 0.866; in the test with Torsin-1A (Homo sapiens) [9], 1.42; in test [10] it was 0.228. In test [12], this compound displayed a composite z-score of -0.0573. Besides, the z-score is -2.02 (inactive) in test [2]; -1.54 (inactive) in test [3]; 2.28 (inactive) in test [4]; -0.284 (inactive) in test [5]; -0.732 (inactive) in test [11]; 0.167 (inactive) in test [13]. Further, the z-score in test [14] was -0.875 (inactive); in test [15] it was -0.75 (inactive); in test [16], -0.567 (inactive); in [17], 0.805; in test [18], 0.615 (inactive); in test [19] it was -0.146 (inactive). Also, the z-score in test [20] is -0.836.
In the case of `CC1CC/C=C\[C@H]2OC34C=CCN(Cn5nnc6ccccc65)C(=O)[C@H]3N(CCO)C(=O)[C@@H]4C2C(=O)O1` (stereo not given in full), the composite z-score in [1] was -0.335; in [6], -0.923; in [7] it was -0.0719; with Torsin-1A (Homo sapiens) [8], 2.73; with Torsin-1A (Homo sapiens) [9] it was 2.11; in test [10], -0.0981. Further, in [12], the composite z-score is -0.155. In addition, the z-score in test [2] is -2.74 (inactive); in test [3], -2.49 (inactive); in test [4] it was -1.44 (inactive); in test [5] it was -1.01 (inactive); in [11], 2.49 (inactive); in [13] it was 2.87 (inactive). Moreover, the z-score in test [14] is 0.218 (inactive); in [15], -1.23 (inactive); in test [16], -0.752 (inactive); in test [17], 1.03; in test [18] it was 1.44 (inactive); in test [19] it was 0.285 (inactive). For the same compound, the z-score in [20] was determined as 2.67.
`COC(=O)[C@]1(CO)N=C(c2ccc(OCCCO)cc2)O[C@@H]1c1ccccc1N=[N+]=[N-]`: the composite z-score in test [1] is 0.421; in [6] it was -0.435; in test [7], 0.0646; with Torsin-1A (Homo sapiens) [8] it was 1.85; with Torsin-1A (Homo sapiens) [9], 1.9; in [10], 2.05. Besides, the composite z-score in [12] was 0.191. Besides, the z-score in test [2] was 0.159 (inactive); in test [3] it was 0.393 (inactive); in test [4], -0.609 (inactive); in test [5], -0.736 (inactive); in test [11], 0.248 (inactive); in [13], 18.3 (active). Further, the z-score in test [14] is 2.32 (inactive); in [15], 1.49 (inactive); in [16], 0.742 (inactive); in test [17], -0.315; in test [18] it was -0.502 (inactive); in test [19], 0.0857 (inactive). The z-score in test [20] was -0.514.
Take `COc1ccc(COC(=O)NN=C2C[C@@H](O)[C@@H](O)[C@@H]3[C@@H]4C(=O)N(c5ccc(F)cc5F)C(=O)[C@@H]4CC[C@@H]23)cc1`: the composite z-score is -0.207 in [1]; 0.509 in test [6]; -0.0762 in test [7]; -0.372 in the test with Torsin-1A (Homo sapiens) [8]; 0.389 in the test with Torsin-1A (Homo sapiens) [9]; -1.13 in test [10]. Besides, the composite z-score in test [12] was 0.235. Further, the z-score in test [2] was 0.0335 (inactive); in test [3], 1.02 (inactive); in [4] it was 1.61 (inactive); in test [5], -0.0874 (inactive); in [11], 0.0009 (inactive); in test [13], 5.54 (inactive). The z-score is 0.54 (inactive) in [14]; 1.15 (inactive) in [15]; 0.302 (inactive) in test [16]; 0.281 in test [17]; 1.5 (inactive) in test [18]; -1.98 (inactive) in test [19]. In addition, the z-score in [20] is -1.12.
